We go through 40 molecules from the supplement of paper PMC10503962.

This assay deals with Trichuris muris adult worms. Description: mean motility score (Paragon pixel variance) of adult worms (arbitrary units); higher = more motile worms, i.e. less anthelmintic effect; extreme values may be limits of the assay. The settings on record: 100 µM; 24 h. The method, then:
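Primary ex vivo screen of 409 approved drugs against adult Trichuris muris worms: one worm per well in RPMI-1640 with penicillin/streptomycin, 100 µM drug in 1% DMSO, 37 °C, 5% CO2 for 24 h. Motility was recorded with INVAPP (200-frame movies) and scored with the Paragon pixel-variance algorithm. Values are means of triplicate wells run on three occasions; levamisole was the positive control and DMSO the negative control.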
On to `CC(C)[C@H](N)C(=O)OCCOCn1cnc2c(=O)nc(N)[nH]c21.Cl` [valacyclovir hydrochloride], for which the mean motility score came out at 4300. In the case of `CCOC(=O)Nc1ccc2c(c1)N(C(=O)CCN1CCOCC1)c1ccccc1S2.Cl` [moricizine hydrochloride], the mean motility score is 5. For `CC[N+](C)(C)c1cccc(O)c1.[Cl-]` [edrophonium chloride] the value was 2890; for `Nc1ncnc2c1ncn2[C@@H]1O[C@H](CO)[C@@H](O)[C@H]1O` [adenosine], 3520; for `CCOc1cc(CC(=O)N[C@@H](CC(C)C)c2ccccc2N2CCCCC2)ccc1C(=O)O` [repaglinide], 268. Molecule `Cc1cccc(N(C)C(=S)Oc2ccc3ccccc3c2)c1` [tolnaftate] showed a mean motility score of 2620. The figure for `NC(=O)c1ncn([C@@H]2O[C@H](CO)[C@@H](O)[C@H]2O)c1O` [mizoribine] is 2990; for `CCN1CCCC1CNC(=O)c1cc(S(N)(=O)=O)ccc1OC` (stereo not given) [sulpiride] it is 2290; for `CC(=O)O[C@]1(C(C)=O)CC[C@H]2[C@@H]3C=C(Cl)C4=CC(=O)CC[C@]4(C)[C@H]3CC[C@@]21C` [chlormadinone acetate] it is 2750. For `O=C(O)c1cc(-c2ccc(F)cc2F)ccc1O` [diflunisal] the value was 1040. For `CC(C)c1c(C(=O)Nc2ccccc2)c(-c2ccccc2)c(-c2ccc(F)cc2)n1CC[C@@H](O)C[C@@H](O)CC(=O)O` [atorvastatin], the mean motility score amounted to 2620. `COc1cc2nccc(Oc3ccc(NC(=O)NC4CC4)c(Cl)c3)c2cc1C(N)=O` [lenvatinib] yielded a mean motility score of 2500. For `OCC(S)CS` (stereo not given) [dimercaprol] the value was 1550; for `COc1ccc2cc([C@@H](C)C(=O)O)ccc2c1` [(R)-naproxen], 1390. The figure for `CC(C)NCC(O)c1ccc(NS(C)(=O)=O)cc1.Cl` (stereo not given) [sotalol hydrochloride] is 2900; for `COc1ccc2cc(CCC(C)=O)ccc2c1` [nabumetone] it is 2720; for `CO[C@H]1/C=C/O[C@@]2(C)Oc3c(C)c(O)c4c(O)c(c(/C=N/N5CCN(C)CC5)c(O)c4c3C2=O)NC(=O)/C(C)=C\C=C\[C@H](C)[C@H](O)[C@@H](C)[C@@H](O)[C@@H](C)[C@H](OC(C)=O)[C@@H]1C` [rifampicin] it is 1330. For `N=C(N)NC(=N)NCCc1ccccc1` [phenformin] the value was 4260.

In the case of `CS(=O)(=O)c1cccc(C[C@H](NC(=O)c2c(Cl)cc3c(c2Cl)CCN(C(=O)c2ccc4ccoc4c2)C3)C(=O)O)c1` [lifitegrast], the mean motility score was 3490. The figure for `CCOc1ccccc1OCCN[C@H](C)Cc1ccc(OC)c(S(N)(=O)=O)c1.Cl` [tamsulosin hydrochloride] is 2890; for `CO/N=C(\C(=O)N[C@@H]1C(=O)N2C(C(=O)[O-])=C(COC(N)=O)CS[C@H]12)c1ccco1.[Na+]` [cefuroxime sodium] it is 2610.

Take `FC(F)(F)C(F)(F)C(F)(F)C(F)(F)C(F)(F)C(F)(F)C(F)(F)C(F)(F)Br` [perflubron]: the mean motility score was 1630. In turn, `CS(=O)(=O)CCNCc1ccc(-c2ccc3ncnc(Nc4ccc(OCc5cccc(F)c5)c(Cl)c4)c3c2)o1` [lapatinib] showed a mean motility score of 999. Molecule `CNC(=O)c1cc(Oc2ccc(NC(=O)Nc3ccc(Cl)c(C(F)(F)F)c3)cc2)ccn1` [sorafenib] came in with a mean motility score of 781. The figure for `CCCc1nc2c(C)cc(-c3nc4ccccc4n3C)cc2n1Cc1ccc(-c2ccccc2C(=O)O)cc1` [telmisartan] is 1900; for `COC1=CC(=O)C[C@@H](C)[C@]12Oc1c(Cl)c(OC)cc(OC)c1C2=O` [griseofulvin] it is 1250; for `COc1ccc(C(=O)CC(=O)c2ccc(C(C)(C)C)cc2)cc1` [avobenzone] it is 3070. `Cn1cnc2c1c(=O)[nH]c(=O)n2C` [theobromine] came in with a mean motility score of 859.

Turning to `COc1ccc(CCN(C)CCCC(C#N)(c2ccc(OC)c(OC)c2)C(C)C)cc1OC` (stereo not given) [verapamil], the mean motility score was 3440.

Molecule `CC1=NS(=O)(=O)c2cc(Cl)ccc2N1` [diazoxide] gave a mean motility score of 3260. The figure for `Clc1ccc(COC(Cn2ccnc2)c2ccc(Cl)cc2Cl)c(Cl)c1` (stereo not given) [miconazole] is 122; for `COc1cccc2c1C(=O)c1c(O)c3c(c(O)c1C2=O)C[C@@](O)(C(=O)CO)C[C@@H]3O[C@H]1C[C@H](N)[C@H](O)[C@H](C)O1` [doxorubicin] it is 2090; for `CCOC(=O)[C@H](CCc1ccccc1)N[C@@H](C)C(=O)N1Cc2ccccc2C[C@H]1C(=O)O.Cl` [quinapril hydrochloride] it is 4700. For `N#Cc1ccc(C(c2ccc(C#N)cc2)n2cncn2)cc1` [letrozole] the value was 4830.

`Cc1cn([C@H]2C=C[C@@H](CO)O2)c(=O)[nH]c1=O` [stavudine] registered a mean motility score of 2180.

In turn, `CCOC(=O)[C@H](CCc1ccccc1)N[C@@H](C)C(=O)N1[C@H](C(=O)O)C[C@@H]2CCC[C@@H]21` [ramipril] returned a mean motility score of 3060. The figure for `COC1=C(OC)C(=O)C(C/C=C(\C)CC/C=C(\C)CC/C=C(\C)CC/C=C(\C)CC/C=C(\C)CC/C=C(\C)CC/C=C(\C)CC/C=C(\C)CC/C=C(\C)CCC=C(C)C)=C(C)C1=O` [ubidecarenone] is 2770; for `COc1cc(N)c(Cl)cc1C(=O)NC1CCN(CCCOc2ccc(F)cc2)CC1OC.O` (stereo not given) [cisapride monohydrate] it is 2840. The figure for `CN(C)CCOC(=O)C(c1ccccc1)C1(O)CCCC1` (stereo not given) [cyclopentolate] is 2640; for `CCCCCNC(=N)N/N=C/c1c[nH]c2ccc(OC)cc12.O=C(O)/C=C\C(=O)O` [tegaserod maleate] it is 0.
